Screening results as filed in PubChem.
GPT2 inh – GPT2 alanine aminotransferase inhibition; Potency, µM (titrated, usually from 57.7 µM), usual class: inhibitors; Q8TD30; Recombinant GPT2, coupled pyruvate oxidase/HRP Amplex Red fluorescence; actives 0.25% (n = 100,000); also: nearly all actives have a fitted effect of over 60% in size
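Fluorescence of coupled pyruvate oxidase/HRP/Amplex Red system (50uM Amplex, 30 min, dark) reports pyruvate formed by GPT2. Enzyme reaction: 10ng/uL GPT2, 2mM L-alanine, 250uM a-KG, 30 min room temperature, pH 7.5; 50uM AOA control.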
HEK293 tox – HEK 293 cell cytotoxicity; Potency, µM (highest dose often 115 µM), hits mostly inhibitors; AID 1345083; HEK 293 viability, ATP luminescence (CellTiter-Glo), 48-72 h; actives 6.6% (n = 94,000); also: nearly all actives have a fitted effect of over 60% in size
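Viability of HEK 293 cells, plated at 250 cells/well, was judged by cellular ATP after compound treatment for 48 or 72 hr. Luminescence was imaged 10 min after CellTiter-Glo addition at room temperature.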
NPR1 antag – blocks ANP-stimulated signaling of human Npr1 receptor; P16066; HEK293 hNpr1 GloSensor cGMP, ANP-stimulated luminescence; Potency, µM (titrated, usually from 46.3 µM), actives largely listed as inhibitors; actives 1.6% (n = 76,000); AID 1347048; calls by dose curve; also: nearly all actives have a fitted effect of over 60% in size
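Compound pre-incubated 30 min at room temperature on GloSensor-loaded HEK293 cells stably carrying hNpr1 and the pGS-40F cGMP biosensor. Stimulation uses hNppA at 0.1 nM final; luminescence is taken at baseline and 20 min post-agonist.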
NIH3T3 tox – NIH 3T3 cell cytotoxicity | actives 4.3% (n = 94,000) | AID 1345082 | NIH 3T3 viability, CellTiter-Glo ATP luminescence, 48-72 h | Potency, µM (top dose mostly 96.7 µM), usual class: inhibitors; also: nearly all actives have a fitted effect of over 55% in size
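Cytotoxicity is measured as loss of cellular ATP: NIH 3T3 cells (400/well) are exposed to compound for 48 or 72 hr at 37 °C, then CellTiter-Glo luminescence is imaged after 10 min at room temperature.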
Luciferase inh – Photinus pyralis luciferase inhibition | P08659 | Potency, µM (series often up to 115 µM), hits mostly inhibitors | purified P. pyralis luciferase, luminescence, biochemical | actives 2.5% (n = 76,000); also: nearly all actives have a fitted effect of over 65% in size
Target sequence (P08659 whole entry, looked up): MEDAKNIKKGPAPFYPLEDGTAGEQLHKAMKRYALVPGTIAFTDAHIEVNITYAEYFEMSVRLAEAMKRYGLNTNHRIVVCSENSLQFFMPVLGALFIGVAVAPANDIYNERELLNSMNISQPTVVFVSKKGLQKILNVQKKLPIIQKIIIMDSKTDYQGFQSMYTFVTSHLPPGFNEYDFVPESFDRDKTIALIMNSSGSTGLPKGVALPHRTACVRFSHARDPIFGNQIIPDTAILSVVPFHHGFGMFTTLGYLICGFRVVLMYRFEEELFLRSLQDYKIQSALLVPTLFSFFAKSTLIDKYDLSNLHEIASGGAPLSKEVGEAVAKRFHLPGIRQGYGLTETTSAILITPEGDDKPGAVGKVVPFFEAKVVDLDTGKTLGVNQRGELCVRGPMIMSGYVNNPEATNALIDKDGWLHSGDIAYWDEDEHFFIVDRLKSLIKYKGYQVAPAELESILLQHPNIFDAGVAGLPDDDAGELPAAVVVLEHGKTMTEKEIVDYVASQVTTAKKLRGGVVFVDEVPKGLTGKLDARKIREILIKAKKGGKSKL
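Biochemical qHTS: compound (6-point titration) added to 10uM D-luciferin plus 10uM ATP in Tris acetate pH 7.5 buffer with Mg, Tween-20 and BSA, then purified enzyme at 10nM; light output imaged.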
A number is an active result; 0 = inactive; ? = inconclusive; - = no result given. The list is not random: actives were taken first. Their share in the collection is about 10%. Unless noted, calls follow the shape of the dose curve; as a rule, active = well fitted curve in the direction sought with a large enough effect; inconclusive = small, poorly fitted or top-dose-only effect, or another doubt; inactive = no such curve, though single readings can be large; an effect the other way counts as inactive or inconclusive.

SMILES	GPT2 inh	HEK293 tox	NPR1 antag	NIH3T3 tox	Luciferase inh
COc1cccc(CNC(=O)c2cn3cc(-c4cccnc4)sc3n2)c1	0	0	-	?	-
CC(=O)Nc1cccc(-c2ncc3c(n2)OCCN(Cc2ccc(F)cc2F)C3=O)c1	0	?	0	?	0
CCOc1cc(C(=O)NC2CCN(c3cc(-c4cccs4)[nH]n3)C2)cc(OCC)c1OCC (centres undefined)	0	45µM	0	?	0
CC(C)c1noc(-c2ccn3c(CNC(=O)c4ccco4)nnc3c2)n1	0	?	0	0	0
Cc1nn(-c2ccc(C(F)(F)F)cc2)c(C)c1[C@@H]1C=C[C@@H](NC(=O)NC2CCCCC2)C1	?	?	0	?	0
CC(=O)NC1CCCN(Cc2cccc(-c3ccc(C)c(Cl)c3)c2)C1 (centres undefined)	0	20µM	-	35µM	-
Cc1cccc(-c2noc([C@@H]3C[C@@H](O)CN3Cc3ccc(Cl)cc3)n2)c1	0	100µM	0	?	63µM
O=C(CNC(=O)c1ccc(-c2cnc3ccccc3c2)cc1)NCC1CCCCC1	-	39.8µM	-	?	-
COC(=O)[C@@H]1Cc2c([nH]c3ccccc23)[C@@H]2C[C@@H](NCCNC(C)=O)C[C@@H](c3ccc(F)c(F)c3)N12	0	32µM	0	32µM	0
COC[C@H]1C[C@H]2C[C@@H](O)[C@H](N(C)Cc3cccc(F)c3)[C@]2(O)CO1	0	?	-	0	-
Cc1ccccc1C(=O)N1CCCC(C(=O)N2CCC(c3nc4ncccc4[nH]3)C2)C1 (centres undefined)	0	0	-	0	-
COc1cccc(C(=O)N2CCc3nc(C(C)C)nc(-c4ccc(O)cc4)c3CC2)c1	0	0	-	?	-
Cc1cc(NC(=O)CN2C(=O)NC(c3ccccc3Cl)C3=C2COC3=O)ccc1Br (centres undefined)	0	44.7µM	0	39.8µM	?
Cc1noc(C)c1Cn1cc2c3c(cccc31)[C@H](CC(C)C)N[C@H](C(=O)N1CCOCC1)C2	0	?	0	0	0
COC(=O)c1cccc(NC(=O)c2ccc3c(c2)N(C)C2CCCCCN2C3=O)c1 (centres undefined)	0	?	?	44.7µM	?
